Laboratory results reported in PubChem BioAssay (NCATS).
Several values for one entry are separate records, joined by “and”; a condition that tells them apart may be missing. Equal values may be shown once. Results filed as inconclusive are left out. Unmarked numbers belong to inactive results. Activity calls are given as the source filed them. The call rests on the fitted dose curve; in most records, active means well fitted activation curve with a large enough effect; inconclusive means small, poorly fitted or top-dose-only effect; inactive means no such curve, though single readings can be large or run the other way.

What follows are compounds tested against Cellular tumor antigen p53 (Homo sapiens) (UniProt P04637) (assay: Primary qHTS for small molecule compounds that upregulate eGFP-tagged delta133p53alpha (in N-terminal) cells. (AID 2060322; further: nearly all actives have a fitted effect of over 75% in size;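 on activation: cells pre-induced with doxycycline then dosed without doxycycline; series mostly up to about 56 µM; 0% = DMSO vehicle and 100% = reference activator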)). Details: NCI-H358 eGFP-delta133p53alpha fluorescence, 24 h; activation: stronger effect = higher value.
Outline: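 NCI-H358 cells pre-induced 24 h with 10 ng/ml doxycycline for eGFP-delta133p53alpha, plated dox-free and exposed 24 h at 37C to titrated compounds. Fixed, Hoechst-stained; gated GFP peak intensity by laser scanning cytometry, normalized to DMSO (0%) and 57.5 uM 5-azacytidine (100%).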
Potency means the concentration at half of the fitted maximal effect.

Chain of Cellular tumor antigen p53 (Homo sapiens) (P04637 whole entry, looked up): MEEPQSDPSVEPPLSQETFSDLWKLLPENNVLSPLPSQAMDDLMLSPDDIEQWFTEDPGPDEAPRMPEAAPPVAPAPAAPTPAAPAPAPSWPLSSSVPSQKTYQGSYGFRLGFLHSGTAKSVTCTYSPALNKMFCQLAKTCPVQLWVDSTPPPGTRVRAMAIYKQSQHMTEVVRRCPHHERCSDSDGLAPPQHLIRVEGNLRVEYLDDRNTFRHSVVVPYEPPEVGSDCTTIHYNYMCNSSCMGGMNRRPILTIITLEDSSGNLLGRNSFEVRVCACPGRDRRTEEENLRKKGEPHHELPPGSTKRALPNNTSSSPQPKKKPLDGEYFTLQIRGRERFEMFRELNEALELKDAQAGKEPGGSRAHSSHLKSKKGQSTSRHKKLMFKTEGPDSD

| Structure (SMILES) | activation | Potency |
| --- | --- | --- |
| CS(=O)(=O)Nc1ccc2oc3c(OC(F)F)ccc(C(=O)Nc4c(Cl)cncc4Cl)c3c2c1 | 22% | – |
| Nc1c(-c2ccccc2)nc(Cl)c2c(O)n[nH]c(=O)c12 | -1.91% | – |
| CCNC(=O)C1CC(F)(c2ccc(CN3CCCC3)c(F)c2)C1 (stereo unspecified) | -9.07% | – |
| Cc1cccc2c1NC(=O)C2(c1ccc(O)cc1)c1ccc(O)cc1 | – | 0.213 µM (active) |
| COc1cc(N)c(Cl)cc1C(=O)NC[C@@H]1CCN2CCC[C@@H]12 | -3.34% | – |
| O=C(O)Cc1ccc2oc(-c3ccc(NC(=O)/C=C/c4ccc(Br)cc4)c(F)c3)nc2c1 | 25.8% | – |
| C[C@H](Nc1cc2c(-c3ccc4c(c3)OCO4)noc2cn1)c1ccccc1 | 4.77% | – |
| O=C(NCc1ccccn1)Nc1nnc(-c2ccco2)o1 | 11.9% | – |
| Cc1cc(C)nc(NS(=O)(=O)c2ccc(NC(=S)NC(=O)COc3ccc(Br)cc3Cl)cc2)n1 | -6.21% | – |
| CC(OC1OCCN(Cc2n[nH]c(=O)[nH]2)C1c1ccc(F)cc1)c1cc(C(F)(F)F)cc(C(F)(F)F)c1 (stereo unspecified) | 20.5% | – |
| COc1cc(Nc2nc3c(s2)CCCC3c2ccc(F)cc2)ccc1-n1cnc(C)c1 (stereo unspecified) | -13.4% | – |
| CSc1ccc(C(=O)N[C@@H]2CCCC[C@@H]2NC(=O)CNC(=O)c2cc(C(F)(F)F)ccc2NC(=O)NC(C)C)cc1 | -22% | – |
| CC(C)S(=O)(=O)NC[C@H](C)c1ccc(-c2ccc(CCNS(C)(=O)=O)cc2)cc1 | -5.73% | – |
| CN(C)C(=O)NC1(c2ccccc2)CCN(CCC[C@]2(c3ccc(Cl)c(Cl)c3)CCCN(C(=O)c3ccccc3)C2)CC1 | 13.4% | – |
| O=C(O)c1cccc(S(=O)(=O)N2CCc3ccccc3C2)c1 | -7.64% | – |
| CC(C)(F)CC(NC(c1ccc(-c2ccc(S(C)(=O)=O)cc2)cc1)C(F)(F)F)C(=O)NC1(C#N)CC1 (stereo unspecified) | -1.43% | – |
| Oc1ccc(-c2cnc3ccc(NCc4ccco4)nn23)cc1 | – | 26.9 µM (active) |
| COc1cc2c(cc1OC)-c1[nH]nc(Nc3cccc(F)c3)c1C2 | 6.68% | – |

| Structure (SMILES) | activation | Potency |
| --- | --- | --- |
| CC[C@H]1CN(c2nc(N)c(C(N)=O)nc2Cl)CCN1C1CCN(Cc2ccc(Cl)cc2)CC1 | 3.34% | – |
| CC(C)(F)C[C@@H](N[C@@H](c1ccc(-c2ccc(S(C)(=O)=O)cc2)cc1)C(F)(F)F)C(=O)NC1(C#N)CC1 | -8.11% | – |
| CCOc1ccc(C(Nc2ccccn2)c2ccc3ccc(C)nc3c2O)cc1C (stereo unspecified) | 19.6% | – |
| Cc1ccccc1C(=O)Nc1ccc(C(=O)N2CCCC(N(C)C)c3ccccc32)cc1 (stereo unspecified) | – | 3.89 µM (active) |
| COc1cc2nc(C3CC3)nc(N3CCN(c4ccccc4OC)CC3)c2cc1OC | – | 16.9 µM (active) |
| Cc1ccc(NC(=O)C(C)C)cc1C1CCN(Cc2ccc(Oc3ccc(F)c(F)c3)cc2)CC1 | 16.7% | – |
| O=C1CC2(CCCC2)[C@H](O)C(=O)N1CCCCN1CCN(c2ncccn2)CC1 | 4.77% | – |
| Cc1c(NC(=O)N2CCOCC2)ccc2c1c1ccccc1n2C(C)C | -19.1% | – |
| Cc1ccc(-c2c(-c3nn(C)c4ncnc(N5CC[C@H](N6CCCCC6)C5)c34)cnn2C)cc1 | 0.477% | – |
| CCOC(=O)c1ccc(NC2CCCCC2)c(N)c1 | -6.21% | – |
| Cc1oc2nc3c(c(NC(=O)CN4CCCC4=O)c2c1C)CCCC3 | -3.82% | – |
| CC(C)c1c(NC(=O)Nc2ccc(Cl)cc2)c(=O)n(-c2ccccc2)n1C | 9.07% | – |
| CN[C@@H]1[C@@H](O)[C@@H](O[C@@H]2[C@@H](O)[C@H](O[C@H]3O[C@H](CN)[C@@H](O)[C@H](O)[C@H]3O)[C@@H](N)C[C@H]2NC(=O)[C@@H](O)CN)OC[C@]1(C)O | -2.86% | – |
| COC(=O)CCc1ccc(OCC(O)CNC(C)C)cc1 (stereo unspecified) | 13.4% and 16.7% | – |
| CCOc1ccc(NC(=S)N2CCC(C(O)(c3ccccc3)c3ccccc3)CC2)cc1 | -0.955% | – |
| COc1cccc(-n2nc(C(=O)O)cc2-c2ccc(C3CCCCC3)c(Cl)c2)c1 | 1.43% | – |
| O=C1C(Cc2ccc(O)cc2)N2C(=O)CCN(C(=O)NCc3ccccc3)C2CN1Cc1cccc2ccccc12 (stereo unspecified) | 19.6% | – |
| CCC[C@@]1(CCc2ccccc2)CC(O)=C([C@H](CC)c2cccc(NS(=O)(=O)c3ccc(C(F)(F)F)cn3)c2)C(=O)O1 | -3.82% | – |
